High-throughput results as filed in PubChem BioAssay.
Shown are actives, neighbours in structure and some others; about 3.8% of the full set was active somewhere.
IDH1 R132H inh: inhibitors of human mutant IDH1 R132H; IDH1-R132H enzyme, NADPH consumption, diaphorase/resazurin fluorescence; Potency, µM (highest dose often 76.6 µM), hits mostly inhibitors; 0.093% of 390,000 active; AID 602179; further: nearly all actives have a fitted effect of over 65% in size
Target sequence (O75874 whole entry R132H, stated change not applied): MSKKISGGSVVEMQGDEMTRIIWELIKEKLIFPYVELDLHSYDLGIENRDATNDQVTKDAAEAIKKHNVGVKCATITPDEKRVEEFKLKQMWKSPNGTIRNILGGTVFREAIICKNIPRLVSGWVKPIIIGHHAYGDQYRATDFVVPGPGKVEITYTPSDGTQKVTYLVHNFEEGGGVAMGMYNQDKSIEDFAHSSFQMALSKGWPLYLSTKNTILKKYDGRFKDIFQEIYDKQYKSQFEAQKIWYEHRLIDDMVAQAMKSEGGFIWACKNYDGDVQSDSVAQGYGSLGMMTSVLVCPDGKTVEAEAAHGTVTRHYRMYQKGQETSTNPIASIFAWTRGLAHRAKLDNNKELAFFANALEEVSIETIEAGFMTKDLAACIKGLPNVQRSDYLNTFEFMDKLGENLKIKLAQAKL
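IDH1-R132H (0.5 ug/mL dispensed) in pH 7.5 Tris buffer was preincubated 30 min with compound, then given a substrate mix of 0.016 mM NADPH and 2 mM alpha-KG for 80 min at room temperature; remaining NADPH was read by diaphorase/resazurin fluorescence.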
Nrf2 activator: activates Nrf2 signaling; AREc32 ARE-luciferase reporter (MCF7-derived line), luminescence, 24 h; Potency, µM (highest dose often 46.1 µM), most hits filed as activators; 0.31% of 410,000 active; further: nearly all actives have a fitted effect of over 65% in size
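AREc32 cells carrying an ARE-driven firefly luciferase, 1000 cells/well in OPTI-MEM with 5% FBS, dosed after overnight attachment and incubated 24 hr at 37 deg C. Steady-Glo luminescence read after 30 min at RT.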
ELG1 DNA repair: blocks ELG1-dependent DNA repair in HEK293T cells. HEK293T ELG1-luciferase reporter, luminescence, 16 h; DNA damage induced by 5-fluorouridine. 2.3% of 330,000 active. AID 504467. Potency, µM (top dose mostly 46.1 µM), usual class: inhibitors; further: nearly all actives have a fitted effect of over 55% in size
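Step one: seed 2,000 cells per well. Step two: pin-transfer compound or DMSO alongside 5-fluorouridine. Step three: incubate 16 hr, 37 °C, 5% CO2. Step four: add ONE-Glo, wait 30 min, read luminescence.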
Nrf2 inh: inhibitors of Nrf2 signaling; A549 ARE-Fluc reporter, luciferase luminescence, 18-24 h; Potency, µM (doses to about 46 µM), usual class: inhibitors; 2.1% of 360,000 active; further: nearly all actives have a fitted effect of over 60% in size
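Nrf2 function is reported as luminescence of an ARE-controlled luciferase in A549 cells. Compounds were tested at several concentrations, and a CellTiter-Fluor read on the same wells flagged cytotoxicity.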
A549 tox: A549 cytotoxicity, counter-screen for Nrf2 inhibitors. Potency, µM (highest dose often 46 µM), usual class: inhibitors. 0.16% of 390,000 active. A549 ARE-Fluc cells, CellTiter-Fluor viability, 18-24 h. AID 504648
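Cytotoxicity counterscreen: CellTiter-Fluor fluorescence was measured in A549 ARE_Fluc cells after 18-24 h of compound exposure in a concentration series. The subsequent BugLite luminescent read reports ARE-luciferase activity.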
Each line names hits and unclear results; the compound was inactive in the other large screens. The call rests on the fitted dose curve; in most records, active means well fitted curve in the direction sought with a large enough effect; inconclusive means small, poorly fitted or top-dose-only effect, or another doubt; inactive means no such curve, though single readings can be large; an effect the other way counts as inactive or inconclusive.

O=C(N/N=C/c1ccccn1)c1cccc([N+](=O)[O-])c1	ELG1 DNA repair inconclusive, Nrf2 inh inconclusive
Cc1ccc(S(=O)(=O)N2CC(O)C[C@H]2C(=O)OCC(=O)N2CCN(c3ccc(F)cc3)CC2)cc1C (stereo partly drawn)	Nrf2 inh 16µM (no result: ELG1 DNA repair)
C/C(=N\NC(=O)CSc1nc2ccccc2s1)c1ccco1	Nrf2 activator 7.08µM
CN(Cc1ccccc1)C(=O)c1ccc(NC(=O)Cc2cccc(NC(=O)C3CCCN(C(=O)CCc4ccccc4)C3)c2)cc1 (stereo not drawn)	ELG1 DNA repair inconclusive, Nrf2 inh 21µM
O=C(NCc1cccs1)C1CCN(c2ccc(S(=O)(=O)N3CCOCC3)cc2Cl)CC1	ELG1 DNA repair 18µM
CCCCn1nc(C(=O)Nc2nc3c(s2)CCCC3)c2ccccc2c1=O	ELG1 DNA repair 15µM
CCOC(=O)c1cccc(NC(=O)Nc2cc(OC)ccc2OC)c1	Nrf2 inh 21µM
Cc1cc(C)c(-n2c(SCc3nc4ccccc4s3)n[nH]c2=O)c(C)c1	Nrf2 inh 16.4µM
COc1ccc(CCNC(=O)c2cc3c(s2)-c2c(C)cccc2OC3)c(OC)c1	Nrf2 inh 21µM (no result: ELG1 DNA repair)
CCOC(=O)SC1=N/C(=C\c2ccc(N(C)C)cc2)C(=O)S1	ELG1 DNA repair inconclusive
Nc1nc2ccccc2n1/N=C/c1ccc([N+](=O)[O-])s1	ELG1 DNA repair inconclusive, Nrf2 inh 14.6µM, A549 tox inconclusive
C/C(=N\NC(=O)c1csc(C)c1C)c1ccco1	ELG1 DNA repair inconclusive, Nrf2 inh inconclusive
Oc1cccc(C=NNc2ccccn2)c1	Nrf2 activator 13µM (no result: ELG1 DNA repair)
O=C(Cn1ncc2c([nH]c3ccccc32)c1=O)NCc1cccc(Cl)c1	none (no result: ELG1 DNA repair)
Cc1c(C(=O)Nc2cccc(C(F)(F)F)c2)oc2ccc3c(c12)C(=O)CC(C)(C)O3	Nrf2 inh inconclusive (no result: ELG1 DNA repair)
COc1ccc(NC(=O)c2cccc(NC(=O)c3ccccc3)c2)cc1	none
CCOC(=O)/C(=N/Nc1ccccc1)c1csc(Nc2ccccc2)n1	ELG1 DNA repair inconclusive, Nrf2 inh inconclusive
COc1ccc(C(=O)NCCc2ccc(Cl)cc2)cc1S(=O)(=O)N1CCCCC1C (stereo not drawn)	ELG1 DNA repair inconclusive, Nrf2 inh 16µM
COc1ccc(OC)c(S(=O)(=O)N2CCN(S(=O)(=O)c3ccc4c(c3)OCCO4)CC2)c1	none (no result: IDH1 R132H inh, Nrf2 activator, ELG1 DNA repair)
CCOC(=O)C1=C[C@@H](C(=O)OCC)[C@@H]2C3=C(C(=O)C2(C)C)[C@H](c2ccccc2)[C@@H]2C(=O)N(c4ccccc4)C(=O)[C@@H]2[C@@H]3C1	none (no result: IDH1 R132H inh, Nrf2 activator, ELG1 DNA repair)
CC(=O)c1sc(Nc2ccccn2)nc1C	Nrf2 activator 11.2µM, ELG1 DNA repair inconclusive, Nrf2 inh inconclusive
Cc1ccc(NS(=O)(=O)c2cc(NC(=O)c3ccc4c(c3)NC(=O)CS4)ccc2C)c(C)c1	ELG1 DNA repair 18µM, Nrf2 inh 18µM, A549 tox inconclusive
COc1ccc(-c2c(C)nn3c(-c4ccccc4)cc(C)nc23)cc1	ELG1 DNA repair inconclusive
Cn1cc(C(=O)NCC2COc3ccccc3O2)c(=O)c2cc(S(=O)(=O)N3CCCCC3)ccc21 (stereo not drawn)	ELG1 DNA repair 18µM
OCC1OC(n2cnc3c(NCc4ccccc4O)ncnc32)C(O)C1O (stereo not drawn)	Nrf2 activator inconclusive, Nrf2 inh 18.4µM (no result: ELG1 DNA repair)
O=C(NCc1nc2ccccc2[nH]1)C1=C[C@H](c2ccccc2)C[C@H](OCc2ccc(CO)cc2)O1	ELG1 DNA repair 20.6µM
C=CCn1c(SCC(=O)N(C)C)nc2sc3c(c2c1=O)CCC3	ELG1 DNA repair inconclusive
CCC(=O)N1CCc2cc(S(=O)(=O)CCC(=O)NCc3ccccc3Cl)ccc21	none (no result: ELG1 DNA repair)
COC(=O)c1ccc2c(=O)n(CCCCCC(=O)N3CCN(c4cccc(C)c4C)CC3)c(=O)[nH]c2c1	none (no result: ELG1 DNA repair, Nrf2 inh)
CC(=O)c1ccc(NC(=O)c2ccc3nc(-c4ccco4)c(-c4ccco4)nc3c2)cc1	ELG1 DNA repair inconclusive, Nrf2 inh inconclusive
COC(=O)c1c(NC(=O)COc2ccc(C)cc2Br)sc2c1CCCC2	none (no result: ELG1 DNA repair)
Cc1ccc([N+](=O)[O-])c2cccnc12	none
CS(=O)(=O)c1ccc(C(=O)OCC(=O)NC23CC4CC(CC(C4)C2)C3)cc1[N+](=O)[O-]	IDH1 R132H inh 32µM
